# Source: PubChem
# Only some compounds are listed: those with a hit (about 0.42% of all), similar ones and a draw of the others.
# N370S GC – N370S glucocerebrosidase modulation, Gaucher chaperone candidate; P04062; Potency, µM (titrated, usually from 59.4 µM), for the others: at the top dose activity change, negative = inhibition, usual class: inhibitors; 330,000 compounds, 0.092% hits; N370S GC spleen homogenate, 4MU-glucoside fluorescence;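 further: 0% = full enzyme activity and -100% = no enzyme basal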
# GAA glycogen – inhibitors or activators of human alpha-glucosidase glycogen cleavage; recombinant GAA, glycogen substrate, Amplex Red glucose oxidase fluorescence; Potency, µM (titrated, usually from 76.4 µM), for the others: at the top dose activity change, negative = inhibition, most hits filed as inhibitors; 300,000 compounds, 0.38% hits; P10253;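 further: 0% = full enzyme reaction and -100% = no-enzyme basal signal; the screen sought inhibitors and activators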
#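 Recombinant enzyme (4 nM final) with compounds titrated up to 77 uM and bovine liver glycogen (30 ug) in citrate pH 5.0, 0.01% Tween-20, 37 C 40 min. Released glucose detected by Amplex Red/glucose oxidase (Ex 573/Em 610); AC50 from Hill fits.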
# Lamin A splicing – LMNA splicing modulation; Potency, µM (doses to about 46.1 µM), for inactives: at the highest dose ratio change, negative = inhibition, actives largely listed as inhibitors; HeLa LMNA splicing GFP/RFP minigene ratio, 48 h; 200,000 compounds, 0.01% hits; active means well fitted inhibition curve with a large enough effect in the signal ratio, with a control signal flat, not every such curve was filed as active; inconclusive means small, poorly fitted or top-dose-only effect, or effect the other way, or a change in a side signal; the % refers to the signal ratio
#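 S3 HeLa stable clones carrying a lamin A-EGFP splicing minigene plus DsRed2 were seeded at 600 cells/well in Opti-MEM with 2% FBS, pin-dosed and incubated 48 h at 37°C. Acumen cytometry (488 nm) gave the GFP/RFP total-intensity ratio.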
# GAA spleen mod – lysosomal alpha-glucosidase (human) modulation; 240,000 compounds, 0.006% hits; AID 2112; human spleen homogenate, 4-MU-alpha-glucoside fluorescence; P10253; Potency, µM (series often up to 79.9 µM), without a hit: top-dose activity change, negative = inhibition, most hits filed as inhibitors;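 further: 0% = enzyme with vehicle and -100% = no enzyme basal signal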
#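 AC50 values come from Hill-equation fits of concentration-response data, normalized to no-enzyme and full-activity controls. Enzyme source: 1 ug human spleen homogenate; 1 mM fluorogenic 4-MU glucoside, pH 5.0 citrate buffer, 37 C, 40 min.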
# GAA inhib – blocks human lysosomal alpha-glucosidase. purified human GAA, 4-MU-alpha-glucoside fluorescence. P10253. 200,000 compounds, 0.005% hits. Potency, µM (series often up to 76.9 µM), for the others: top-dose activity change, negative = inhibition, hits mostly inhibitors;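 further: plate controls were uninhibited enzyme wells for no effect and no-enzyme background for full effect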
#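 Fluorogenic assay: 4 nM human alpha-glucosidase with 400 uM 4-methylumbelliferyl-alpha-D-pyranoside in 50 mM citrate/phosphate, 0.005% Tween-20, pH 5.0, 20 min at room temperature. Compounds tested up to 77 uM; AC50 from Hill fits.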
# Active calls of the source: *; u = inconclusive; x = no result shown; [ ] = remark or other dose. Unless noted, the call rests on the fitted dose curve; in most records, active means well fitted curve in the direction sought with a large enough effect; inconclusive means small, poorly fitted or top-dose-only effect, or another doubt; inactive means no such curve, though single readings can be large; an effect the other way counts as inactive or inconclusive. Unless noted, on the % scale 0 is the no-effect control and ±100 the full control effect; potency means the concentration at half of the fitted maximal effect.
SMILES,N370S GC,GAA glycogen,Lamin A splicing,GAA spleen mod,GAA inhib
COc1ccc2[nH]c(C(=O)O)c(NS(=O)(=O)c3ccc(OC)c(OC)c3)c2c1,-3%,4µM*,9%,-6%,4%
O=C(N/N=C/C1CC=CCC1)c1cc(Br)ccc1O (centres undefined),-3%,u,-12%,-5%,4%
CCN(CC)c1ccc(/C=N/Nc2ccccc2)c(O)c1,2%,18µM*,21%,6%,-10%
O=C(O)C[C@@H]1C(=O)O[C@@H]2C(COC(=O)c3cc(O)c(O)c(O)c3)O[C@@H](OC(=O)c3cc(O)c(O)c(O)c3)[C@@H](OC(=O)c3cc(O)c(O)c4c3[C@H]1[C@H](O)C(=O)O4)[C@H]2OC(=O)c1cc(O)c(O)c(O)c1 (some centres undefined),-19%,1.6µM*,x,u,x
Cc1ccc(C)c2sc(N)nc12,-11%,-8%,10%[46 µM],12%,2%
Cc1cc(O)c(/C=N/Nc2ccc(Cl)cc2)c(=O)o1,-3%[12.8 µM],u,21%,-9%,1%
Cc1ccc(/C=N/Nc2nc3ccccc3[nH]2)s1,-21%,28µM*,-12%,2%,-6%
CC1=C(/C=C/C(C)=C/C=C/C(C)=C/C=O)C(C)(C)CCC1,-3%,x,x,2%,x
Cc1oc2c(CN3CCCC3)c(O)ccc2c(=O)c1-c1ccc(Br)cc1,-13%,-5%,9%,4%,13%
C/C(=N\N1CCN(C)CC1)c1ccc(Cl)c(Cl)c1,-2%,28µM*,x,2%,4%
S=C(NC1CCCCC1)NC1CCCCC1,-1%,x,x,8%,x
Cc1cccc(C)c1N1C(=O)CC(N(O)c2ccccc2)C1=O (centres undefined),12%,32µM*,-7%,-7%,-6%
C/C=C/c1cc(CN2CCN(c3ccc(OC)cc3)CC2)c(O)c(OC)c1,15%,14µM*,x,-2%,-3%
O=C(Nc1ccc(Cl)cc1)c1cnn2c1NC(c1ccccc1)=CC2c1ccccc1 (centres undefined),x,1%[76.3 µM],u,x,x
CCc1ccc2nc3n[nH]c(N)c3cc2c1,-1%,18µM*,u,-3%,1%
CCOc1ccc(NC(=S)N(CCc2c(C)[nH]c3ccc(C)cc23)Cc2ccco2)cc1,13%,35µM*,u,2%,3%
CCOC(=O)NCCOc1ccc(Oc2ccccc2)cc1,-2%,x,x,-4%,x
Cc1cc(C)c(NC(=O)Nc2sc3nc4n(c(=O)c3c2C)CCC(C)CC4)c(C)c1 (centres undefined),x,-11%[76.3 µM],x,x,x
Cc1sc2nc(N)sc2c1C,1%,18µM*,-2%,0%,-5%
CCOC(=O)OCC1OC(CCc2ccccc2)CCC1Oc1ccc(OC)cc1 (centres undefined),4%[12.8 µM],x,x,2%[17.4 µM],x
O=C(N/N=C/c1ccc(O)c(O)c1)NC12CC3CC(CC(C3)C1)C2,22%,10µM*,x,x,x
CCc1nnc(N/N=C/c2c(F)cccc2Cl)n1N,-2%,-9%[76.3 µM],x,x,x
O=c1c2ccccc2nc(COc2ccccc2)n1/N=C/c1ccc(O)c(O)c1,0%,16µM*,x,-6%,x
CCc1cc(-c2n[nH]c(C)c2-c2nc3ccccc3n2C)c(O)c(CN2CCN(C)CC2)c1O,-5%,8.9µM*,8%,-5%,-6%
COc1ccc(OC)c(Cc2nnc(CCC(=O)NCc3ccc(C)s3)o2)c1,7%,10µM*,x,-3%,3%
SMILES,N370S GC,GAA glycogen,Lamin A splicing,GAA spleen mod,GAA inhib
N#C/C(=C/c1ccc(F)cc1)S(=O)(=O)c1ccccc1,-17%,-5%,x,6%,x
Cc1ccc(NC(=S)NNC(=O)c2nn(C)cc2Cl)cc1,9%,14µM*,6%,2%,5%
O=C(COc1ccccc1[N+](=O)[O-])N/N=C/c1ccc(O)c([N+](=O)[O-])c1,15%,3%,-1%[46 µM],-3%,-3%
COCCCNC(=S)Nc1ccc(C)cc1,3%,0%,x,5%,x
c1ccncc1,1%,x,x,10%,x
CC(=O)Nc1cc(-c2ccccc2)ccc1O,-10%,-26%,-1%,-7%,-6%
CCN(CC)c1ccc(/C=N/Nc2cccc(C)c2)c(O)c1,-2%,-27%,8%,-9%,1%
CCOc1ccc(N(CC(=O)Nc2cccc(C)c2C)S(=O)(=O)c2c(C)[nH]c(=O)[nH]c2=O)cc1,11µM*,5%,x,-8%,x
Cc1cc(C)cc(N2CCn3c2nc2c3c(=O)n(CCc3ccccc3)c(=O)n2C)c1,x,-5%[76.3 µM],1.8µM*,x,x
Cc1oc2c(O)c(O)ccc2c(=O)c1-c1ccccc1,-12%,8.8µM*,u,8%,6%[15.4 µM]
COc1ccc(OC(C)c2nc3ccccc3[nH]2)cc1 (centres undefined),x,-12%[76.3 µM],x,x,x
O=C1OCC(CO)(CO)N=C1NNc1ccccc1Cl,7%,28µM*,21%,-8%,-7%
Cc1[nH]c2ccccc2c1/C=N/NC(N)=S,-11%,u,x,-26%,x
Cc1cc(Nc2ccccc2)nc(NCc2ccccc2)n1,4%,-3%,u,-3%,u
Cc1cc(Nc2ccc(Cl)cc2)nc(NCc2ccccc2)n1,22µM*,6%,u,-10%,-1%
Cc1ccc2nc3c(c(Nc4ccc(O)cc4)c2c1)CCC3,u,13µM*,x,x,x
COc1cccc(NC(=O)NC2(C(F)(F)F)Oc3ccccc3O2)c1,-2%,8.9µM*,u,0%,-2%
NC(N)=NCCC[C@H](NC(=O)[C@@H](N)Cc1ccc(O)cc1)C(=O)O,4%,x,x,1%,x
COc1cc(C(=O)OCCC(C)C)cc(OC)c1O,4%,11µM*,x,1%,-10%
O=c1cc(-c2ccccc2)oc2c(O)c(O)ccc12,-12%,x,x,16%,x
COc1ccc2c(c1)-c1c(sn(-c3ccc(OC)c(OC)c3)c1=S)C(C)(C)N2,-3%,22µM*,15%,-3%,-10%
O=[N+]([O-])c1ccccc1NC(=S)N/N=C/c1ccc(O)c(O)c1,-11%,3.5µM*,x,-6%,-7%
O=C(O)CC1=C(O)C(=O)N(c2ccccc2)C1c1ccc(Br)cc1 (centres undefined),13%,25µM*,5%[0.0737 µM],-3%,0%
CC(=O)c1ccc(N2CCN(S(=O)(=O)c3ccc4c(c3)CC(=O)N4)CC2)cc1,-12%,0.52µM*,x,x,x
O=C(COc1cccc(Cl)c1)NNC(=S)Nc1ccccc1,12%,u,-3%,3%,4%
Cc1cc(C)cc(N(CC(=O)Nc2ccc(C(F)(F)F)cc2)S(=O)(=O)c2c(C)[nH]c(=O)[nH]c2=O)c1,2.2µM*,-26%[76.3 µM],x,x,x
OC[C@H]1OC(O)[C@H](O)[C@@H](O)[C@@H]1O (some centres undefined),-3%,x,x,3%,x
COc1cc(CN2CCN(C(=O)CC(C)C)CC2)cc(OC)c1OC,17%,10%,12%,-4%,-4%
